Assay results published in PubChem BioAssay (Tox21).
Inconclusive results are not listed. A call without a number means that no potency is given here. Calls of active or inactive are those of the source. Calls follow the shape of the dose curve; as a rule, active = well fitted inhibition curve with a large enough effect in the repeat runs; inconclusive = weak or mixed curves; inactive = flat fitted curve, though single readings scatter.

molecular target: Voltage-gated inwardly rectifying potassium channel KCNH2 (Homo sapiens) (UniProt Q12809); experiment: Human Ether-a-go-go-Related Gene (hERG) channel small molecule antagonists: fluorescence cell-based qHTS assay (AID 1671200); conditions: hERG-U2OS cells, FluxOR thallium flux fluorescence; series mostly up to 76.8 µM; also: nearly all actives have a fitted effect of over 50% in size
Sequence (Q12809 whole entry, looked up): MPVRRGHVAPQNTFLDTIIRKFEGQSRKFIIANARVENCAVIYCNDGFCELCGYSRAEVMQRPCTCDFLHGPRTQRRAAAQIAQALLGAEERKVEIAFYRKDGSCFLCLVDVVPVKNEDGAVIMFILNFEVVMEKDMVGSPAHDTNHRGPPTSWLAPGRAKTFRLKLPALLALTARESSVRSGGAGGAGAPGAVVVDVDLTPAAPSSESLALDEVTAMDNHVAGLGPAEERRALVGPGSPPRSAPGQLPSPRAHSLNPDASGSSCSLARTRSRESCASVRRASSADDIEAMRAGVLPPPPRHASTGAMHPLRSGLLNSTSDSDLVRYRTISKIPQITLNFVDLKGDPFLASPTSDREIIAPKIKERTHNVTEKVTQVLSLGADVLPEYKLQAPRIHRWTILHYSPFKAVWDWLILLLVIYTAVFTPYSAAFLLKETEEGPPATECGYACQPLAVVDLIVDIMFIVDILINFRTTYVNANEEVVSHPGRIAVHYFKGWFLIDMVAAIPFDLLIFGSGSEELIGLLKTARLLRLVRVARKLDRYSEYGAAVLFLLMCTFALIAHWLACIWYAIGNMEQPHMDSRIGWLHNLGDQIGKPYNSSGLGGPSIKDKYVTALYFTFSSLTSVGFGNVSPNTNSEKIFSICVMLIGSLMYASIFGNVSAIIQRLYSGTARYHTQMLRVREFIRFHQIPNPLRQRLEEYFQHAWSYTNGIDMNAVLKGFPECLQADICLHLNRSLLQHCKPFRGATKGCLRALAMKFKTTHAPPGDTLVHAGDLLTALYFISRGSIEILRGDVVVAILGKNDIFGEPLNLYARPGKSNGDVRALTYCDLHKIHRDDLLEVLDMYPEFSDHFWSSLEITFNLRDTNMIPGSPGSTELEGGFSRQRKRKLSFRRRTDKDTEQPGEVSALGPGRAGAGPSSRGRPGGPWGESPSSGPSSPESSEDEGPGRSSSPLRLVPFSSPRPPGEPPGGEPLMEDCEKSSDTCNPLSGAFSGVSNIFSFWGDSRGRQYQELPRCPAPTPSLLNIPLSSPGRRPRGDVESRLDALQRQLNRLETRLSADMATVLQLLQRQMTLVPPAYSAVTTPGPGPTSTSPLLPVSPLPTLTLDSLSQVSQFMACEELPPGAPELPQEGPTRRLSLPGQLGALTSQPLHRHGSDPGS
Description: National Center for Advancing Translational Sciences [NCATS]
U.S. Environmental Protection Agency [EPA]
National Institutes of Environmental Health Sciences [NIEHS]
National Toxicology Program [NTP]
U.S. Food and Drug Administration [FDA]
Mutations in the hERG channel cause Long QT (LQT) syndrome. LQT syndrome is a cardiac disorder which can cause ventricle arrhythmia and sudden death. Additionally, compounds which block the hERG channel can cause acquired LQT syndrome. Several FDA approved drugs have been removed from the market due to their hERG blocking activity. A cell-based hERG channel inhibition assay can be used to screen chemical compounds that inhibit hERG channel. This assay measures hERG channel activity using thallium ions as surrogate ions to measure potassium into the cells.
Tox21 Assay Protocol Summary:
hERG-U2OS cells were resuspended in culture medium and dispensed into 1536-well, black wall/clear-bottom plates at 1000cells/well/3uL using a Multidrop Combi dispenser (Thermo Fisher, Waltham, MA). After plates were incubated at 37 C overnight, 3 uL of Loading Buffer provided by FluxOR II Potassium Ion Channel Assay kit (Thermo, Carlsbad, CA) was added to each well. The assay plates were then incubated at room temperature in the dark for 1h. […] After the assay plates were incubated at room temperature for 10 min, 1 uL of Stimulus Buffer provided by FluxOR II Potassium Ion Channel Assay kit was added into each well and fluorescence intensity (480nm excitation/540nm emission) was continuously measured for 2 min at 1 second intervals using a Functional Drug Screening System (FDSS) 7000EX kinetic plate reader (Hamamatsu, Japan).

Compound	Potency
COC(=O)NC(=S)Nc1ccccc1NC(=S)NC(=O)OC	inactive
Oc1ccccc1Cl	inactive
COc1ccc2c3c1O[C@H]1[C@@H](O)C=C[C@H]4[C@@H](C2)N(C)CC[C@@]341	inactive
CCOC(=O)c1ccccc1C(=O)OCC	inactive
C[C@]12CC[C@H]3[C@@H](CC[C@@]45O[C@@H]4C(O)=C(C#N)C[C@]35C)[C@@H]1CC[C@@H]2O	inactive
CN=C=S	inactive
ClCc1cccnc1	inactive
O=c1[nH]c2ccccc2c(=O)o1	inactive
Clc1cccc(Cl)c1Cl	inactive
Nc1ccc(Br)cc1	inactive
O=NN1CCCC1	inactive
Nc1c(Cl)c(Cl)nc(C(=O)O)c1Cl	inactive
CCCN(CCC)c1c([N+](=O)[O-])cc(C(F)(F)F)cc1[N+](=O)[O-]	inactive
CC(C)NC(=O)N1CC(=O)N(c2cc(Cl)cc(Cl)c2)C1=O	inactive
CCOP(=S)(OCC)SCCSCC	inactive
CC(Br)C(=O)O (stereo not given)	inactive
CCCN(CCC)N=O	inactive
Cc1ccccc1O	inactive
CC(C)(C)OOC(=O)c1ccccc1	inactive
COC(=O)c1ccccc1N	inactive

Compound	Potency
CCNc1nc(NC(C)C)nc(SC)n1	inactive
CCC[N+](=O)[O-]	inactive
CN(C)CCO	inactive
O=C(O)c1ccccn1	inactive
CC1OC(C)OC(C)O1 (stereo not given)	inactive
CC(C)N1C(=O)c2ccccc2NS1(=O)=O	inactive
O=S(=O)(c1ccc(O)cc1)c1ccc(O)cc1	inactive
O=S(=O)(c1ccc(Cl)cc1)c1cc(Cl)c(Cl)cc1Cl	inactive
Nc1ccc(Cc2ccc(N)cc2)cc1	inactive
OC(O)C(Cl)(Cl)Cl	inactive
Clc1ccccc1Cl	inactive
O=[N+]([O-])c1ccccc1	inactive
O=c1n(Cl)c(=O)n(Cl)c(=O)n1Cl	inactive
CCCC1COC(Cn2cncn2)(c2ccc(Cl)cc2Cl)O1 (stereo not given)	inactive
Cc1[nH]c(=O)n(C(C)(C)C)c(=O)c1Cl	inactive
C=C(C)CCl	inactive
Cc1ccc([N+](=O)[O-])cc1C	inactive
Clc1ccc(Cl)cc1	inactive
COCCl	inactive
COC(=O)NS(=O)(=O)c1ccc(N)cc1	inactive
